Rows were chosen to be rich in hits. Some 11% of all compounds tested hit in one or more screens of this group.
HEK cytotox – cytotoxic compounds in HEK 293 cells; HEK 293 viability, ATP luminescence (CellTiter-Glo), 48-72 h; Potency, µM (highest dose often 115 µM), inactives show at the top dose activity change, negative = cytotoxicity, most hits filed as inhibitors; 6.6% of 94,000 active; AID 1345083; also: nearly all actives have a fitted effect of over 60% in size
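Read-out: CellTiter-Glo ATP luminescence. Cells: HEK 293, 250 cells/well. Exposure: 48 or 72 hr, 37 degree Celsius.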
NPR1 antag – blocks ANP-stimulated signaling of human Npr1 receptor | Potency, µM (highest dose often 46.3 µM), for inactives: at the top dose activity change, negative = inhibition, most hits filed as inhibitors | HEK293 hNpr1 GloSensor cGMP, ANP-stimulated luminescence | 1.6% of 76,000 active | AID 1347048 | P16066; calls by dose curve; also: nearly all actives have a fitted effect of over 60% in size
Target sequence (P16066 whole entry, looked up): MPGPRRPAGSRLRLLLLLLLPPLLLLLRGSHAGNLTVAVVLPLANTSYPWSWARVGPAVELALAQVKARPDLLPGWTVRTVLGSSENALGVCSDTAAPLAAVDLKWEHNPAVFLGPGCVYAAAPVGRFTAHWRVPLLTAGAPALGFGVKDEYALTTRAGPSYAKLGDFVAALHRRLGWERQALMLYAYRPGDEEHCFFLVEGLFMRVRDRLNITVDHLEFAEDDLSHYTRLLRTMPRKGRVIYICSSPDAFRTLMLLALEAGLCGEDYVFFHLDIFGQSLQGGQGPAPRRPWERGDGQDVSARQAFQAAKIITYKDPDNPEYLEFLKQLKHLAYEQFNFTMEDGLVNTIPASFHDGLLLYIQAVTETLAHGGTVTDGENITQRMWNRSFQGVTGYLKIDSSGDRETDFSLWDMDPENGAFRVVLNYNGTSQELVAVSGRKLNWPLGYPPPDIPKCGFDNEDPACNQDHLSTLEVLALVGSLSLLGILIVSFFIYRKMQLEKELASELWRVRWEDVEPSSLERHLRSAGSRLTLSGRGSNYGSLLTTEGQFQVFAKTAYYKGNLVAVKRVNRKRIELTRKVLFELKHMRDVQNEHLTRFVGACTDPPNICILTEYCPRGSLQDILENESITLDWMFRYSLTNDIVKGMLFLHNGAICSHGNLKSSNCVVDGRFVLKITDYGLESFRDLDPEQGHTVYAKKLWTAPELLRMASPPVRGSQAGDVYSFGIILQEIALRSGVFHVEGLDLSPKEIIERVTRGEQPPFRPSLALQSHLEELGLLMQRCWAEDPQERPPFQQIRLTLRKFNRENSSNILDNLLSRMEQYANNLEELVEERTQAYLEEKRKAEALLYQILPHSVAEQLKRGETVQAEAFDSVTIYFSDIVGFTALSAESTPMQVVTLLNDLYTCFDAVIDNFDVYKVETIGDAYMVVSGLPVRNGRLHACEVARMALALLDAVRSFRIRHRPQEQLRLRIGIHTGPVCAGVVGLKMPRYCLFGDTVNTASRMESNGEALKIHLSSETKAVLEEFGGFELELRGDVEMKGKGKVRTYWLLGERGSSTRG
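HEK293 cells stably expressing human Npr1 and cGMP GloSensor pGS-40F, loaded 2 h with 2% GloSensor reagent, given compound 30 min at room temperature. Luminescence read before and 20 min after 0.1 nM hNppA.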
NIH3T3 tox – NIH 3T3 cell cytotoxicity | AID 1345082 | 4.3% of 94,000 active | Potency, µM (highest dose often 96.7 µM), for the others: at the highest dose activity change, negative = cytotoxicity, actives largely listed as inhibitors | NIH 3T3 viability, CellTiter-Glo ATP luminescence, 48-72 h; also: nearly all actives have a fitted effect of over 55% in size
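Cells were seeded at 400 per well, treated with pin-transferred compound, and kept 48 or 72 hr at 37 °C before CellTiter-Glo addition and luminescence imaging of cellular ATP.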
Luciferase inh – inhibitors of firefly (Photinus pyralis) luciferase; P08659; purified P. pyralis luciferase, luminescence, biochemical; Potency, µM (series often up to 115 µM), hits mostly inhibitors; 2.5% of 76,000 active; AID 1347043; also: nearly all actives have a fitted effect of over 65% in size
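FLuc 10nM, D-luciferin 10uM, ATP 10uM, Mg acetate 10mM, Tris acetate pH 7.5, Tween/BSA; cpd qHTS; enzyme added last; CCD luminescence.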
Starred values were filed as active, the others as inactive; i = inactive; ? = inconclusive; nt = no result given; [ ] = dose if it differs, or a comment. Unless noted, calls follow the shape of the dose curve; as a rule, active = well fitted curve in the direction sought with a large enough effect; inconclusive = small, poorly fitted or top-dose-only effect, or another doubt; inactive = no such curve, though single readings can be large; an effect the other way counts as inactive or inconclusive. % is scaled to controls: 0 for no effect and ±100 for the full control effect; potency is read from the fitted curve at half-maximal effect.

SMILES	HEK cytotox	NPR1 antag	NIH3T3 tox	Luciferase inh
Cc1oc2ccn(Cc3cccc(F)c3)c(=O)c2c1C(=O)NCC1CCCCC1	40µM*	-16%	40µM*	i
CCN(Cc1ccncc1)C1CN(C(=O)c2nccc3ccccc23)C1	?	nt	-29%	nt
O=C(OCc1ccccc1)N1CCOCC12CCN(Cc1ccc(O)cc1)CC2	?	-10%[70.6 µM]	79µM*	i
COC(=O)[C@@H]1Cc2c[nH]c3cccc(c23)[C@H](CC(C)C)N1	?	6%[70.6 µM]	-7%[230 µM]	i
Cc1ccsc1C(=O)N1CCC2(CC1)NCCc1c2[nH]c2ccccc12	45µM*	-31%	-27%	i
O=C1CCN(C(=O)C2(c3ccccc3)CC2)CCCOCCN1	-29%	-2%	?	i
CC1(c2ccccc2)N(Cc2ncccn2)C(=O)OC12CCN(C(=O)Cc1ccc3c(c1)OCO3)CC2 (centres undefined)	-19%	-4%	40µM*	i
CCc1cccc2c(C(CC(=O)N3CCC(C)CC3)c3cccc(C)c3)c[nH]c12 (centres undefined)	35µM*	3%	?	i
O=C(NCCc1ccc(Cl)cc1)c1ccc2nnc(-c3ccc(OC(F)(F)F)cc3)n2c1	79µM*	nt	-22%	nt
O=C(c1ccc2ccccc2n1)N1CC(c2nnc(-c3ccncc3)o2)C2(CCOCC2)C1 (centres undefined)	-4%	-12%	-2%	i
COCc1ccc2c(c1)c(OC(C)(C)C(=O)NCc1cnccn1)nn2Cc1ccccc1	?	4%	40µM*	i
O=C(NCCCn1ccnc1)c1ccc(C2CCCNC2)cc1 (centres undefined)	0%	4%	i	i
Cc1ccsc1CN1CCCN(S(C)(=O)=O)C(c2ccccc2)CC(=O)NCC1 (centres undefined)	-4%	2%	-10%	i
c1ccc(CCN2CCNc3cc(NCc4cccnc4)ncc3C2)cc1	50µM*	4%[70.6 µM]	50µM*	i
Clc1ccccc1C1(c2ccnc(NCc3ccccn3)n2)CCNCC1	?	-1%	-27%	i
O=C(Nc1ccc2c(N3CCCC3)ncnc2c1)c1ccccc1Br	8.9µM*	-14%	?	i
Cc1cccc(S(=O)(=O)N2CCCN(C)c3ccccc32)c1	?	-6%	?	i
Cc1cccc(N(C)C(=O)Cn2c(-c3cccc(Cl)c3)nc(C)c(CCO)c2=O)c1	35µM*	-9%	?	i
Cc1ccccc1CCC1CCCN(C(=O)C2(C)CC2)C1 (centres undefined)	22µM*	-7%	?	?
Cc1ccc(N2CCN(C(=O)c3cc4n(n3)CC(c3ccc(Cl)cc3)OC4)CC2)cc1 (centres undefined)	?	?	?	i
CCS(=O)(=O)c1ccc2oc([C@H]3CCN(Cc4ccc(OC)cc4)C3)nc2c1	63µM*	?	?	i
Cc1ccccc1C(=O)N1CCC2(CC1)NC(=O)N(c1ccc(F)cc1)N2	?	2%	?	i
Cc1nn(-c2ccccc2)c2c1C(C(C)C)N(C1CCN(C(=O)c3ccc(F)cc3)CC1)C2=O (centres undefined)	35µM*	nt	?	nt
O=C(NC1CCCCC1)C1CCCN(Cc2cccc(-c3cccs3)c2)C1 (centres undefined)	?	nt	28µM*	nt
O=C(CCC1CCCC1)N1CCCC1c1nc(CCOCC2CCOCC2)no1 (centres undefined)	?	-2%	-6%	i
SMILES	HEK cytotox	NPR1 antag	NIH3T3 tox	Luciferase inh
COc1ccc(N2CCN(c3nc(C(=O)N4CCC(C)CC4)cs3)CC2)cc1	40µM*	?	40µM*	?
Cc1noc2c(-c3cccnc3NCc3cccnc3)cc(-c3ccccc3)nc12	?	6%[70.6 µM]	?	i
Cc1ccc(Cn2cc(-c3ccncc3)cc2C(=O)N2CCCCCC2)cc1	?	-4%	?	?
CCc1ccccc1OCC(=O)c1ccc2c(c1)N(CC(=O)Nc1ccc(F)cc1)C(=O)CO2	40µM*	-3%	32µM*	i
CN1C(=O)C(c2ccccc2)CC12CCN(CCC(=O)O)CC2 (centres undefined)	4%	-1%	1%	i
COc1cccc(-c2nc3c([nH]2)CN(c2cc(C4CC4)ncn2)CC3)c1	35µM*	?	?	25µM*
CC(C)N1C(=O)C2(CCCC2)C1C(=O)NCCN1CCC(Cc2ccccc2)CC1 (centres undefined)	-20%	-5%	-21%	i
COc1cccc(CN2CCOC3(CCN([S+](=O)([O-])c4ccccc4)CC3)C2=O)c1	?	-25%[70.6 µM]	?	i
CCc1nc(-c2ccc(OC3CCN(C(=O)COc4ccc(F)cc4)C3)cc2)no1 (centres undefined)	?	?	?	i
COc1ccc(-c2cc(N3CCCC(NC(=O)c4cc5ccccc5[nH]4)C3)n[nH]2)cc1 (centres undefined)	?	-18%	?	8.9µM*
CC(C)CCN(C)C1CCOc2ccccc21 (centres undefined)	-5%[230 µM]	15%[70.6 µM]	i	i
O=C(c1ccsc1)N1CCC2(CC1)CC(N1CCOCC1)CCO2 (centres undefined)	-7%	nt	-19%	nt
O=C(CN1C(=O)NC(c2ccc(Cl)cc2)C2=C1COC2=O)Nc1ccc(C(F)(F)F)cc1 (centres undefined)	?	?	22µM*	i
c1cc(-c2ccco2)cc(-c2nc(C3CCOC3)no2)c1 (centres undefined)	-9%	-1%	?	45µM*
Cc1noc(-c2cn(C3CCN(C(=O)c4ccc(C#N)cc4)CC3)nn2)n1	-2%	0%	-13%	i
CCCCc1cc(C[C@H]2CNCC[C@H]2CC(=O)Nc2nccs2)no1	?	-12%[70.6 µM]	?	63µM*
CNCCN1C(=O)CC[C@H]2CN(c3ncc(Cl)cc3F)CC[C@H]21	?	-6%	-34%	i
CC(C)c1nc2c(c(-c3ccc(Cl)cc3)n1)CCN(CC1CC1)CC2	-39%	nt	-23%	nt
CN1C(=O)CO[C@H](c2ccc(NC(=O)c3cccc(C#N)c3)cc2)[C@H]1CO	-10%[172 µM]	5%[70.6 µM]	-6%[174 µM]	i
Cc1nn2c(c1-c1ccccc1-c1ccccc1)N(Cc1ccc(C(=O)O)s1)CCC2	?	2%[70.6 µM]	-9%[138 µM]	i
CC(=O)N1CCN(c2cc(-c3ccccc3)nc3c(C)noc23)CC1	-18%[172 µM]	1%[70.6 µM]	89µM*	i
COc1ccc2[nH]c(C(=O)N3CCC4(CC3)CC(c3nc(C)no3)N(C)C4)cc2c1 (centres undefined)	?	-3%	-23%	i
CCc1cccc(NC(=O)Cn2c(-c3ccc(F)cc3)nc(C)c(CCO)c2=O)c1	?	-11%	?	i
CCc1ccccc1NC(=O)Cn1c(-c2ccc(F)cc2)nc(C)cc1=O	-2%	-1%	-21%	i
Cc1ccc(CNC(=O)c2ccc(-c3ccc(N4CCCCC4)nc3)cc2)o1	?	-15%	-10%	14µM*
O=C(NC1CCCCC1)c1ccc2nnc(-c3cccc(C(F)(F)F)c3)n2c1	32µM*	nt	?	nt
CCn1nccc1C(=O)NCc1cc(C)cc2c(C)c(-c3ccccc3)[nH]c12	28µM*	?	40µM*	16µM*
COC(=O)[C@@H]1Cc2c([nH]c3ccccc23)[C@H]2C[C@H](NCCN3CCOCC3)C[C@@H](c3ccc(F)cc3)N21	20µM*	-25%	25µM*	i

Bioassay records: PubChem, National Center for Advancing Translational Sciences (NCATS)
